Data on 25 compounds can be found in PubChem BioAssay.

In one assay the target is Follistatin (Homo sapiens) (UniProt P19883). The assay can be described thus: FST protein binding to printed compounds – biochemical, small-molecule microarray, 635/667 nm fluorescence, primary screen (AID 1132). The settings on record: 635 nm fluorescence, higher = more signal.
Follistatin (Homo sapiens), sequence (P19883 whole entry, looked up): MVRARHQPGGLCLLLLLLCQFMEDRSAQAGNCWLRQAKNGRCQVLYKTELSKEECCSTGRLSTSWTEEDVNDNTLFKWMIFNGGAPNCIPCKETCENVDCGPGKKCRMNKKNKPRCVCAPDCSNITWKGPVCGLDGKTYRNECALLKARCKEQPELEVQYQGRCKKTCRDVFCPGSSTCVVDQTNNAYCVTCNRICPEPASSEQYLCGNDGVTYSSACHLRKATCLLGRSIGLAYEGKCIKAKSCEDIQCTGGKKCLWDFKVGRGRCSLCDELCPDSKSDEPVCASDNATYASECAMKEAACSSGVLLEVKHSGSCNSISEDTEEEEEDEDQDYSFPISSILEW
Take `CC1(C)[C@@H]2CC(C(O)C3C=CC4C(=O)N(c5ccccc5)C(=O)C4N3Nc3ccc([N+](=O)[O-])cc3)=C[C@H]1C2` (stereo not given in full): the composite z-score amounted to 1.16.
The same measure, in the same setting: the same measure for `C=CCNC(=O)[C@H]1[C@@H]2C(=O)O[C@@H](c3ccccc3)[C@@H](c3ccccc3)N2[C@@H](c2ccccc2OCCO)[C@]12C(=O)Nc1ccc(C#CCC(C(=O)OC)C(=O)OC)cc12`: 1.35; for `O=C1C2C=CC(C(O)c3cc(C(F)(F)F)cc(C(F)(F)F)c3)N(n3cnnc3)C2C(=O)N1Cc1ccccc1` (stereo not given): -0.192; for `COc1cc(NN2C(C(O)c3ccco3)C=CC3C(=O)N(c4ccccc4)C(=O)C32)cc(OC)c1OC` (stereo not given): 0.363.
Still for that read-out and setting: as for `CN(C)CCCCCCNC(=O)[C@@H]1C[C@@H]2C(=O)N[C@@H](Cc3ccccc3)C(=O)N2[C@@H]1c1ccc(O)cc1`, the figure is 1.44.
Same read-out and setting: as for `CC(C)NC(=O)[C@@]1(c2ccc([N+](=O)[O-])cc2)CC(=O)N(C2CCCCC2)[C@@H]1c1ccc(CO)cc1I`, the figure is -0.315; as for `C=CC[C@]1(C(=O)NCc2ccccc2)N=C(c2ccc(OCCCO)cc2)O[C@H]1c1ccccc1N=[N+]=[N-]`, 1.23.

The target of the next assay is Fibroblast growth factor 2 (Homo sapiens) (UniProt P09038). The assay can be described thus: basic fibroblast growth factor binding to printed compounds – biochemical, small-molecule microarray, 635/667 nm fluorescence, primary screen (AID 1133). The settings on record: FGF2, fluorescence 635/667, higher = more signal.
Fibroblast growth factor 2 (Homo sapiens), sequence (P09038 whole entry, looked up): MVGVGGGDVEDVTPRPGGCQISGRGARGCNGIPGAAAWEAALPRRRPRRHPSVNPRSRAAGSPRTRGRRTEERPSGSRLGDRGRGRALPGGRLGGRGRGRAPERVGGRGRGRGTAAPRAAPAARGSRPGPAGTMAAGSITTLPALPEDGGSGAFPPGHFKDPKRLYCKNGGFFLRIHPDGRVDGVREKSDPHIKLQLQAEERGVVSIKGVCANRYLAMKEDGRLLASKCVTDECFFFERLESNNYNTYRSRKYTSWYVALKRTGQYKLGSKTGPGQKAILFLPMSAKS
The compound `COc1ccc([C@H]2OC[C@@H]3C[C@@H](Cc4ccccc4)C(=O)N32)cc1` gave a composite z-score of 0.91.
The compound `COCCCNC(=O)[C@@H]1c2ccccc2C(=O)N(Cc2ccccc2Cl)[C@H]1c1ccc(CO)cc1` displayed a composite z-score of 1.04.
Same read-out and setting: as for `O=C1C2C=CC(C(O)c3cccc4ccccc34)N(Nc3ccccc3F)C2C(=O)N1c1ccccc1` (stereo not given), the figure is -0.276; as for `COC(=O)[C@@]1(CCS(=O)(=O)c2ccccc2)N=C(c2ccc(OCCCO)cc2)O[C@H]1c1ccccc1CN=[N+]=[N-]`, 0.55.
In the case of `C=C[C@H](OC)[C@@H](OC(=O)Nc1ccc(OC)cc1)c1ccc(O)c(F)c1`, the composite z-score is -1.23.
Same read-out and setting: the same measure for `C=CCC(OC(C)=O)[C@@H]1[C@@H](N(Cc2ccc(-c3ccccc3)cc2)C(=O)c2cccc3ccccc23)c2cc(OCCCO)ccc2N1C(=O)c1ccc(-c2ccccc2)cc1` (stereo not given in full): -0.0136.
Turning to `C=CCOC(=O)[C@H]1[C@@H]2C(=O)O[C@@H](c3ccccc3)[C@@H](c3ccccc3)N2[C@@H](c2ccc(OCCOC(=O)[C@H]3C[C@H]4C(=O)N[C@@H](CCCC[N+](C)(C)C)C(=O)N4[C@H]3c3ccc(O)cc3)cc2)[C@]12C(=O)Nc1ccc(I)cc12`, the composite z-score stood at 1.14.
Turning to `COC(=O)[C@@]1(Cc2ccc(OC)cc2)[C@@H]2C(=CC(=O)[C@H]2CC(=O)C(=O)N2CCCC2)CN1C(=O)c1ccccc1`, the composite z-score is -0.322.
On the same count and under the same terms, as for `C[C@H]1NC(=O)[C@@]23C(=O)N[C@@H](Cc4ccccc4)C2[C@H](C)[C@@]2(C)O[C@H]2C3/C=C/C/C=C\CNC(=O)[C@@H]2CCCN2C1=O` (stereo not given in full), the figure is 0.692.
Take `O=C(OCc1ccccc1)C1=CCC2c3[nH]c4ccccc4c3C(=O)C1N2S(=O)(=O)c1ccccc1[N+](=O)[O-]` (stereo not given): the composite z-score is 0.491.
The same measure, in the same setting: the same measure for `COC(=O)[C@@]1(Cc2ccc(OC)cc2)[C@H]2c3cc(C(=O)N4CCCC4)n(Cc4ccc(C)c(F)c4F)c3C[C@H]2CN1C(=O)c1ccccc1`: -0.294; for `C=CCOC(=O)[C@H]1[C@@H]2C(=O)O[C@@H](c3ccccc3)[C@@H](c3ccccc3)N2[C@@H](c2ccc(OCCOC(=O)[C@H]3C[C@H]4C(=O)N[C@@H](CCCCNC(C)=O)C(=O)N4[C@H]3c3cccc(OCCO)c3)cc2)[C@]12C(=O)Nc1ccccc12`: 1.53; for `CC(C)c1ccc(NN2C(C(O)c3ccc(B(O)O)cc3)C=CC3C(=O)N(c4ccccc4)C(=O)C32)cc1` (stereo not given): -0.159.
Same read-out and setting: as for `CCCC=C(CCC)[C@@H](NC(=O)c1cccs1)c1ccc(C(F)(F)F)cc1`, the figure is 0.0183.
`COc1ccc(C#Cc2ccc3c(c2)[C@]2(C(=O)N3)[C@H](C(=O)Nc3nc4ccccc4s3)[C@H]3C(=O)O[C@H](c4ccccc4)[C@H](c4ccccc4)N3[C@@H]2c2ccc(O)cc2)cc1` came in with a composite z-score of 0.882.
Still for that read-out and setting: as for `CCCCCCc1nc(-c2cc(C)c(OC)c(C)c2)cc2c1[Si](C(C)C)(C(C)C)OC2`, the figure is -0.143; as for `COCCOC(=O)N1C(=O)[C@@]2(c3cc(C#Cc4ccc(OC)cc4)ccc31)[C@H](c1ccccc1OCCO)N1[C@H](c3ccccc3)[C@H](c3ccccc3)OC(=O)[C@H]1[C@@H]2C(=O)NC[C@H](O)c1ccccc1`, 1.6; as for `COC(=O)C(CC#Cc1ccc2c(c1)[C@]1(C(=O)N2)[C@H](c2ccc(OCCO)cc2)N2[C@H](c3ccccc3)[C@H](c3ccccc3)OC(=O)[C@H]2[C@@H]1C(=O)N1CCc2cc(OC)c(OC)cc2C1)C(=O)OC`, 1.57.
